HIF-2a inh: inhibitors of HIF-2a; inhibition, % at 18.8 µM; 786-0 RCC cells HIF-2a reporter, luciferase luminescence, overnight; AID 624352; 360,000 compounds, 0.72% hits;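 active = inhibition of the luminescence signal of 40% or more relative to plate controls, in a single-dose primary screen at 18.75 µM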
TWEAK Fn14 block: blocks TWEAK-Fn14 interaction in a reporter cell assay | TWEAK-stimulated Fn14 reporter cells, luciferase luminescence, 8 h | inhibition, % at 10 µM | 360,000 compounds, 2% hits | AID 1159606; in the data active = inhibition above about 50%
CF NFkB block: blocks PAF-induced NF-kB reporter in cystic fibrosis cells | KKLEB NF-kB-GFP reporter, GFP fluorescence overnight | inhibition, % at 5 µM | 360,000 compounds, 0.86% hits | AID 588850;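 active = at least 50% inhibition at 5 µM, scaled per plate between neutral and stimulator controls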;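 note: PAF is a Pseudomonas aeruginosa culture filtrate used as stimulus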
KKLEB cytotox: reduces viability of KKLEB cystic fibrosis airway cells | activity change (cytotoxicity), % at 5 µM | AID 602141 | 360,000 compounds, 0.36% hits | KKLEB CF airway cells viability, ATPlite luminescence, overnight; active compounds read low; cells stimulated with P. aeruginosa culture filtrate;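 active = corrected activity change at or below -50% at 5 µM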
Peg3 prom inh: reduces Peg3 promoter-driven luciferase expression in HeLa; HeLa PEG-Prom luciferase reporter, luminescence, overnight; inhibition, % at 20 µM; 360,000 compounds, 1.7% hits; AID 588405;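 active = inhibition of at least 50% at 20 µM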
TROY signal inh: blocks TROY-dependent signaling in reporter cells | Q293 LMP1-TROYcd NF-kB luciferase reporter, 4 h | inhibition, % at 10 µM | 360,000 compounds, 0.98% hits | AID 1347056;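 active = compounds whose plate-normalised and pattern-corrected inhibition of the luciferase reporter signal at the single screening dose is 50% or more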
Numbers stand for hits. This is a sample that favours compounds with a hit; in the whole collection about 4% have one here.

Screening c1ccc(OCCCCn2cnc3ccccc32)cc1 returned HIF-2a inh inactive, TWEAK Fn14 block 74, CF NFkB block inactive, KKLEB cytotox inactive and Peg3 prom inh inactive.
Screening COC(=O)c1cnc(Nc2nc(C(N)Cc3ccc(Cl)cc3)cs2)nc1C(F)(F)F (centres undefined) returned HIF-2a inh inactive, TWEAK Fn14 block inactive, CF NFkB block inactive, KKLEB cytotox inactive, Peg3 prom inh 95.9 and TROY signal inh inactive.
CCCCn1c(=N)n(CC(O)COc2ccccc2)c2ccccc21 (centres undefined) was read as HIF-2a inh inactive, TWEAK Fn14 block inactive, CF NFkB block inactive, KKLEB cytotox inactive, Peg3 prom inh inactive and TROY signal inh inactive.
Screening Cc1ccc(/C=C2\SC(=S)N(CCCC(=O)Nc3cccnc3)C2=O)cc1 returned HIF-2a inh 70, TWEAK Fn14 block inactive, CF NFkB block inactive, KKLEB cytotox inactive, Peg3 prom inh inactive and TROY signal inh inactive.
O=C(CNC(=O)c1nn(Cc2ccccc2)c(=O)c2ccccc12)Nc1ccc(F)c(F)c1F was read as HIF-2a inh inactive, TWEAK Fn14 block inactive, CF NFkB block inactive, KKLEB cytotox -56, Peg3 prom inh inactive and TROY signal inh inactive.
For CCCCn1c(N)c(-c2nc3ccccc3s2)c2c([N+](=O)[O-])nn(CC)c(=O)c21 the results were HIF-2a inh inactive, TWEAK Fn14 block inactive, CF NFkB block inactive, KKLEB cytotox -55, Peg3 prom inh inactive and TROY signal inh inactive.
`O=c1cc(-c2ccccc2)oc2ccc(Cl)cc12` gave HIF-2a inh inactive, TWEAK Fn14 block inactive, CF NFkB block inactive, KKLEB cytotox inactive, Peg3 prom inh inactive and TROY signal inh inactive.
`CCCC(=O)NC(NC(=S)Nc1ccc(S(N)(=O)=O)cc1)C(Cl)(Cl)Cl` (centres undefined) gave HIF-2a inh inactive, TWEAK Fn14 block inactive, CF NFkB block inactive, KKLEB cytotox inactive, Peg3 prom inh inactive and TROY signal inh inactive.
C#CCN1N=C(c2ccc(C)cc2)CSC1=O was read as HIF-2a inh inactive, TWEAK Fn14 block inactive, CF NFkB block inactive, KKLEB cytotox inactive, Peg3 prom inh inactive and TROY signal inh inactive.
`O=C(/C=C1\NC2(CCCC2)Cc2ccccc21)C(=O)N/N=C/c1ccccc1O` gave HIF-2a inh inactive, TWEAK Fn14 block inactive, CF NFkB block 51.3, KKLEB cytotox inactive, Peg3 prom inh inactive and TROY signal inh inactive.
For O=C(NCCCN1CCOCC1)C1CC(=O)N(c2ccccc2)C1 (centres undefined) the results were HIF-2a inh inactive, TWEAK Fn14 block inactive, CF NFkB block inactive, KKLEB cytotox inactive, Peg3 prom inh inactive and TROY signal inh inactive.
COc1ccc(Nc2oc(COc3ccc(OC)cc3)nc2C#N)cc1 was read as HIF-2a inh inactive, TWEAK Fn14 block 86, CF NFkB block inactive, KKLEB cytotox inactive, Peg3 prom inh inactive and TROY signal inh inactive.
Cc1ccc(/C=C/c2nc3ccccc3c(=O)[nH]2)cc1 was read as HIF-2a inh inactive, TWEAK Fn14 block 74.9, CF NFkB block inactive, KKLEB cytotox -68.7, Peg3 prom inh inactive and TROY signal inh 51.5.
`c1ccc(/N=C2\N=C(Nc3ccccn3)c3ccccc32)nc1` gave HIF-2a inh inactive, TWEAK Fn14 block inactive, CF NFkB block inactive, KKLEB cytotox inactive, Peg3 prom inh 64 and TROY signal inh inactive.
For CCc1cccc2c(N=O)c(O)[nH]c12 the results were HIF-2a inh inactive, TWEAK Fn14 block inactive, CF NFkB block inactive, KKLEB cytotox inactive, Peg3 prom inh inactive and TROY signal inh inactive.
Cc1csc(NC(=O)CSC2=NCCS2)n1 was read as HIF-2a inh inactive, TWEAK Fn14 block inactive, CF NFkB block inactive, KKLEB cytotox inactive, Peg3 prom inh inactive and TROY signal inh inactive.
Screening Cc1ccc(S(=O)(=O)/N=C2\C=C(Nc3cccc(C(=O)O)c3)C(=O)c3ccccc32)c(C)c1 returned HIF-2a inh inactive, TWEAK Fn14 block 93, CF NFkB block 92, KKLEB cytotox inactive, Peg3 prom inh inactive and TROY signal inh inactive.
`O=C1CC(c2ccc(F)cc2)Cc2nc(N3CCN(c4ccccc4)CC3)ncc21` (centres undefined) gave HIF-2a inh inactive, TWEAK Fn14 block inactive, CF NFkB block inactive, KKLEB cytotox inactive, Peg3 prom inh inactive and TROY signal inh inactive.
Screening COc1ccc(C(=O)c2sc(NC(C)C)nc2N)cc1OC returned HIF-2a inh inactive, TWEAK Fn14 block inactive, CF NFkB block 58, KKLEB cytotox inactive, Peg3 prom inh inactive and TROY signal inh inactive.
Cc1cccc(C)c1OCC(=O)NNC(=O)CNC(=O)c1ccc(OC(F)F)cc1 was read as HIF-2a inh inactive, TWEAK Fn14 block inactive, CF NFkB block inactive, KKLEB cytotox inactive, Peg3 prom inh inactive and TROY signal inh inactive.
`CC1(C)O[C@@H]2C[C@H]3[C@@H]4CCC5=CC(=O)CC[C@]5(C)[C@@]4(F)[C@@H](O)C[C@]3(C)[C@]2(C(=O)CCl)O1` gave HIF-2a inh inactive, TWEAK Fn14 block inactive, CF NFkB block 77, KKLEB cytotox inactive, Peg3 prom inh inactive and TROY signal inh inactive.
For COc1ccc(NC(=O)CN(C)C(=O)c2ccc(N3CCCC3)c([N+](=O)[O-])c2)cc1 the results were HIF-2a inh inactive, TWEAK Fn14 block inactive, CF NFkB block inactive, KKLEB cytotox inactive, Peg3 prom inh inactive and TROY signal inh inactive.
CN(C)CCCN(C(=O)c1ccc(C(=O)c2ccccc2)cc1)c1nc2c(F)cccc2s1 was read as HIF-2a inh inactive, TWEAK Fn14 block inactive, CF NFkB block inactive, KKLEB cytotox inactive, Peg3 prom inh inactive and TROY signal inh inactive.
Screening O/C(=C\c1nc2ccccc2[nH]1)c1cccs1 returned HIF-2a inh inactive, TWEAK Fn14 block inactive, CF NFkB block inactive, KKLEB cytotox inactive, Peg3 prom inh inactive and TROY signal inh inactive.
For O=C1CCCC2=C1C1(CCCC1)N=C(Nc1nc3cc(-c4ccccc4)ccc3o1)N2 the results were HIF-2a inh inactive, TWEAK Fn14 block 64, CF NFkB block inactive, KKLEB cytotox inactive, Peg3 prom inh inactive and TROY signal inh inactive.
CCCN(CCC)c1ncnc2c1cnn2-c1ccc(OC)cc1 was read as HIF-2a inh inactive, TWEAK Fn14 block 53, CF NFkB block inactive, KKLEB cytotox inactive, Peg3 prom inh inactive and TROY signal inh 62.
`COc1ccc(Nc2oc(COc3ccccc3F)nc2C#N)cc1` gave HIF-2a inh inactive, TWEAK Fn14 block 57, CF NFkB block inactive, KKLEB cytotox inactive, Peg3 prom inh inactive and TROY signal inh inactive.
For Cc1cc(C)c2oc(C(=O)Nc3ccc(S(=O)(=O)Nc4nccs4)cc3)cc(=O)c2c1 the results were HIF-2a inh inactive, TWEAK Fn14 block 73, CF NFkB block inactive, KKLEB cytotox inactive, Peg3 prom inh inactive and TROY signal inh inactive.
`CN(C)S(=O)(=O)Oc1cccc(C(=O)Nc2ccc(Cl)c(Cl)c2)c1` gave HIF-2a inh inactive, TWEAK Fn14 block 80, CF NFkB block inactive, KKLEB cytotox inactive, Peg3 prom inh inactive and TROY signal inh inactive.
Oc1ccccc1-c1nc(NC2CCCC2)c2ccccc2n1 was read as HIF-2a inh inactive, TWEAK Fn14 block inactive, CF NFkB block inactive, KKLEB cytotox inactive, Peg3 prom inh inactive and TROY signal inh 60.5.
`COc1ccc(NC(=O)c2cc(-c3ccccc3O)n[nH]2)cc1Cl` gave HIF-2a inh inactive, TWEAK Fn14 block inactive, CF NFkB block inactive, KKLEB cytotox inactive, Peg3 prom inh inactive and TROY signal inh inactive.
